Data: the supplement of paper PMC10849652
Targets with a hit are over-represented here; the source holds about 7,900 in all. About 0.6% of all pairs of compound and target were hits. Values without a mark were called inactive.

How the values were obtained:
Test in all cases: log2 fold change, soluble protein after heating vs DMSO (PISA); higher = thermal stabilisation; K562 cells, 10 uM, 30 min; active = over 0.2 and 3.5 SD of the protein, either way, in both replicates (recomputed)
[1] = compound: CC1=C(C=C(C=C1)NC(=O)C2=CC(=CC=C2)C(C)(C)C#N)NC3=CC4=C(C=C3)N=CN(C4=O)C
Summary of the method: (§1)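 Soluble protein was defined as the supernatant after 21,000xg for 90 min. It came from K562 cells at 2×10^6 cells/mL given 10 μM compound for 30 min, heated in aliquots for 3 min across 48°C-58°C, pooled, and extracted in PBS with 0.5% NP-40 at 4°C, and was quantified by TMTpro 16plex LC-MS/MS with equalised channel sums. Thermal stability against control samples, from duplicates, is reported as log2 fold change.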

[2] = compound: CC1=C(C=C(C=C1)NC(=O)C2=CC(=CC=C2)N(C)C)NC(=O)C3=CC=C(C=C3)O
Summary of the method: as §1

[3] = compound: CC1=CC=C(C=C1)SC2=C3C=C(SC3=CN=C2)C(=O)N
Summary of the method: as §1

[4] = compound: CC1=NC(=CC=C1)C2=C(N=C(N2)C(C)(C)C)C3=CC4=NC=CN=C4C=C3
Summary of the method: as §1

Nexturastat A = compound: CCCCN(Cc1ccc(C(=O)NO)cc1)C(=O)Nc1ccccc1 [Nexturastat A]
Summary of the method: as §1

vemurafenib = compound: CCCS(=O)(=O)Nc1ccc(F)c(C(=O)c2c[nH]c3ncc(-c4ccc(Cl)cc4)cc23)c1F [vemurafenib]
Summary of the method: as §1

[5] = compound: CCCS(=O)(=O)Nc1ccc(F)c(C(=O)c2c[nH]c3ncc(Cl)cc23)c1F
Summary of the method: as §1

[6] = compound: CCCc1cc(C)[nH]c(=O)c1CNC(=O)c1cc(-c2ccnc(N3CCN(C)CC3)c2)cc2c1cnn2C(C)C
Summary of the method: as §1

givinostat = compound: CCN(CC)Cc1ccc2cc(COC(=O)Nc3ccc(C(=O)NO)cc3)ccc2c1 [givinostat]
Summary of the method: as §1

barasertib = compound: CCN(CCCOc1ccc2c(Nc3cc(CC(=O)Nc4cccc(F)c4)[nH]n3)ncnc2c1)CCOP(=O)(O)O [barasertib]
Summary of the method: as §1

Sequence of UniProt Q8WXF1 (Q8WXF1 whole entry, looked up): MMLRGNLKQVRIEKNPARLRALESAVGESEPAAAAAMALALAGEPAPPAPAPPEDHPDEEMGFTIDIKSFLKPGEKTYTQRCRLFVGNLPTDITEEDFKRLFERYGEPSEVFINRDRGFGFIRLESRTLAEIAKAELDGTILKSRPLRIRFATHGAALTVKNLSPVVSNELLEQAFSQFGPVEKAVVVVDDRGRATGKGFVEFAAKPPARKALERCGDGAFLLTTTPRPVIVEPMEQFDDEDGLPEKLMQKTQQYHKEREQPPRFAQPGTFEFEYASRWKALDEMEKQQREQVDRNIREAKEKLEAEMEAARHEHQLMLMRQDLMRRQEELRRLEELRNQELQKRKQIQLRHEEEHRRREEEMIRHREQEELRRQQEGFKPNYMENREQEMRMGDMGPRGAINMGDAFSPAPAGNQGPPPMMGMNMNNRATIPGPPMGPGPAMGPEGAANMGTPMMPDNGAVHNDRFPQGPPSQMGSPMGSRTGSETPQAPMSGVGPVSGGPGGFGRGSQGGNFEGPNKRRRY
Sequence of UniProt Q86W56 (Q86W56 whole entry, looked up): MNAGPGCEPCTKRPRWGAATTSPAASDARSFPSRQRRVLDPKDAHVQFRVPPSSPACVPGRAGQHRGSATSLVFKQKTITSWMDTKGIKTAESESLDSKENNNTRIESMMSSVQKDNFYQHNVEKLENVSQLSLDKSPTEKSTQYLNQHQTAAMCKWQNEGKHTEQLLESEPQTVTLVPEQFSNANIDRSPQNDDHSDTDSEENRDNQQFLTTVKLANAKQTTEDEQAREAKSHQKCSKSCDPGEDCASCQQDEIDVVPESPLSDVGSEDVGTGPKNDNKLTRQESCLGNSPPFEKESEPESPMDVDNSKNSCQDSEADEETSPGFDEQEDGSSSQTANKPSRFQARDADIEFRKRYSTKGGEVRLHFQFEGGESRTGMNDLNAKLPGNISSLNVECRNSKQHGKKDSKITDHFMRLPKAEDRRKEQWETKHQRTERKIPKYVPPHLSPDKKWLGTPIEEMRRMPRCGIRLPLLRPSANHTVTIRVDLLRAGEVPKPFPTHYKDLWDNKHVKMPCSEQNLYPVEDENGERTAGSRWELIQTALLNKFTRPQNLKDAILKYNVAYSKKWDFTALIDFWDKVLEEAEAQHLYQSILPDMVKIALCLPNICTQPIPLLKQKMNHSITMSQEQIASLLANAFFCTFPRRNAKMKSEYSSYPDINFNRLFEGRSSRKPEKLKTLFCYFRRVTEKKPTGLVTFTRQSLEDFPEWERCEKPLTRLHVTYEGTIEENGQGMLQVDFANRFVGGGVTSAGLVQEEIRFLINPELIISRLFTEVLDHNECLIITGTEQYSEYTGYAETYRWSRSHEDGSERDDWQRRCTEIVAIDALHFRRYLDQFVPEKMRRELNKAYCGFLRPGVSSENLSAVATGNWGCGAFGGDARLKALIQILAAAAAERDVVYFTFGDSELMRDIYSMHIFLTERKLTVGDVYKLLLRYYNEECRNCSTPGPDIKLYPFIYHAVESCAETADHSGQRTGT
Sequence of UniProt Q04759 (Q04759 whole entry, looked up): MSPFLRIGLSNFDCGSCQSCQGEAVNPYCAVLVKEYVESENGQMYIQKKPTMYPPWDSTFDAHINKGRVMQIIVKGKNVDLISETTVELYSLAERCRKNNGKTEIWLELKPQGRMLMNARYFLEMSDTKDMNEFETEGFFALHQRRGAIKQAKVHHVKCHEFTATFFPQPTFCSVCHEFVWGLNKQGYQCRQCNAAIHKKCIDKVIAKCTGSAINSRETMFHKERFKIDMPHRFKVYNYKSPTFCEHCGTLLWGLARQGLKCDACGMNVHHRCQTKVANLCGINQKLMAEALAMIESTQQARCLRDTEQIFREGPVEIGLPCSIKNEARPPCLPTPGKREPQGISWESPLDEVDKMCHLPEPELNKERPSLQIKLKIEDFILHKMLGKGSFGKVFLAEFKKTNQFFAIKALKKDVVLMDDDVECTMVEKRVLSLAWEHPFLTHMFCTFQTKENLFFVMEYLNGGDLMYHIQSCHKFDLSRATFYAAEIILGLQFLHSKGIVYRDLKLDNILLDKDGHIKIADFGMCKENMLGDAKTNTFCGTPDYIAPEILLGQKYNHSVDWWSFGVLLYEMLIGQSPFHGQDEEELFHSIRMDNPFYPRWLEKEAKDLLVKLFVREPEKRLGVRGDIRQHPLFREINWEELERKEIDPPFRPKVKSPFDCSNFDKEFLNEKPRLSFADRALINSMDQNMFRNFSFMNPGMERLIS
Sequence of UniProt O43395 (O43395 whole entry, looked up): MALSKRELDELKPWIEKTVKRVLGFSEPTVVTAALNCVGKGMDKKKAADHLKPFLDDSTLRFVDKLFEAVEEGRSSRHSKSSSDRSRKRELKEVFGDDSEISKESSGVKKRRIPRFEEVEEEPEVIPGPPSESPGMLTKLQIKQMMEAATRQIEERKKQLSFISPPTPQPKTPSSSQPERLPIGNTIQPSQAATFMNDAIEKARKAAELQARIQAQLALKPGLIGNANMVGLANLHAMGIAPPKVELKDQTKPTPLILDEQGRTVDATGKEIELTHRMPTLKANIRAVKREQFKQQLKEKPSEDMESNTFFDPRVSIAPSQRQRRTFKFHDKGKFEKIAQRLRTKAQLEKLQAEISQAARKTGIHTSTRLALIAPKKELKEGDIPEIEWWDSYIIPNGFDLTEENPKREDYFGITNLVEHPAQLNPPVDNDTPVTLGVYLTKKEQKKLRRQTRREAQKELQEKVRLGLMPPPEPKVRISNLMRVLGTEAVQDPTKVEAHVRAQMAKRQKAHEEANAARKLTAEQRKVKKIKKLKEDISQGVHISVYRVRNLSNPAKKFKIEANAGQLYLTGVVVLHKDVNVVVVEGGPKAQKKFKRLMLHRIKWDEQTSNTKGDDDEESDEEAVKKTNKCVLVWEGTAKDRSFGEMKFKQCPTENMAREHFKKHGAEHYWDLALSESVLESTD
Sequence of UniProt P31323 (P31323 whole entry, looked up): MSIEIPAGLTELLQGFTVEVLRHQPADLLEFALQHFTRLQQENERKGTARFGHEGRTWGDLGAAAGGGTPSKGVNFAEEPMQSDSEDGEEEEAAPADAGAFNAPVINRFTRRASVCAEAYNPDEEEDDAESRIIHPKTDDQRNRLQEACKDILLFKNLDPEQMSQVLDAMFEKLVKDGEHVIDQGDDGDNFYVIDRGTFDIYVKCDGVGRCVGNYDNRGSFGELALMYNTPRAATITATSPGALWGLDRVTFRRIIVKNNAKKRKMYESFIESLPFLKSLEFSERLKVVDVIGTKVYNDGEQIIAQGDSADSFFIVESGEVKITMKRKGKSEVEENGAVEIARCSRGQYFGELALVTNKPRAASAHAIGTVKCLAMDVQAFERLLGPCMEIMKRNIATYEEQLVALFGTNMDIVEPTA
Sequence of UniProt Q15004 (Q15004 whole entry, looked up): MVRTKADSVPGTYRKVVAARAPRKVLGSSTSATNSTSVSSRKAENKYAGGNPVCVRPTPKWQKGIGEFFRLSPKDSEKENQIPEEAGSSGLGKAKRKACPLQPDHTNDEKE
Sequence of UniProt Q13362 (Q13362 whole entry, looked up): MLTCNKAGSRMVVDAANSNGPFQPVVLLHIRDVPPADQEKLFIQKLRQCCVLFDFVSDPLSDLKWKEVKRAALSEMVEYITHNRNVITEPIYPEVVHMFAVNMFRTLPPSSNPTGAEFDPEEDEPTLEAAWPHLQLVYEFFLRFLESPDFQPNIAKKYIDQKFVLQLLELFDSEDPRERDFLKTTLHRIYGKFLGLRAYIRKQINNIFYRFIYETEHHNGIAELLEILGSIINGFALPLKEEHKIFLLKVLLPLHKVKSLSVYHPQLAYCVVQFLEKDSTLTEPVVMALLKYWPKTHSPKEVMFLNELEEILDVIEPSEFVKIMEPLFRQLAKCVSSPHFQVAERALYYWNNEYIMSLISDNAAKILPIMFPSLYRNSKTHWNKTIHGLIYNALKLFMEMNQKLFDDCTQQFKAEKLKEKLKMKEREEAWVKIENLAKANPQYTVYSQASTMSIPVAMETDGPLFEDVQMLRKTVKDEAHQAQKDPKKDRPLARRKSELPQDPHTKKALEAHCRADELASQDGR
Sequence of UniProt Q9UKL6 (Q9UKL6 whole entry, looked up): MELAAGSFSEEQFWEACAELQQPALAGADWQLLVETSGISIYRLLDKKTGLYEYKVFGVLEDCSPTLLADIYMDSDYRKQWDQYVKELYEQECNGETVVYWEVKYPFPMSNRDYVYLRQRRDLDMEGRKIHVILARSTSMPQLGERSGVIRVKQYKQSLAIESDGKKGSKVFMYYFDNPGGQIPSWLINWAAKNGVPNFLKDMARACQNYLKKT

Target | log2 fold change [1] | log2 fold change [2] | log2 fold change [3] | log2 fold change [4] | log2 fold change (Nexturastat A) | log2 fold change (vemurafenib) | log2 fold change [5] | log2 fold change [6] | log2 fold change (givinostat) | log2 fold change (barasertib)
PSMC3 (UniProt P17980) | 0.013 | 0.02 | -0.024 | -0.051 | 0.034 | -0.063 | -0.055 | 0.002 | -0.034 | -0.059
PRKAR2B (UniProt P31323) | 0.04 | 0.017 | 0.038 | 0.022 | 0.046 | 0.033 | 0.052 | -0.014 | 0 | 0.047
PRCP (UniProt P42785) | 0 | 0.061 | 0.022 | -0.002 | 0.072 | 0.008 | 0.01 | -0.082 | 0.035 | -0.008
PCTP (UniProt Q9UKL6) | -0.007 | 0.004 | 0.052 | 0.039 | -0.003 | 0.005 | 0.066 | 0.026 | -0.035 | 0.013
PMM1 (UniProt Q92871) | -0.164 | 0.007 | -0.037 | 0.027 | -0.037 | -0.007 | -0.012 | -0.165 | -0.013 | -0.003
PLD3 (UniProt Q8IV08) | 0.002 | 0.012 | 0.034 | 0.018 | -0.081 | -0.007 | 0.019 | -0.028 | -0.072 | -0.013
PRKCG (UniProt P05129) | 0.085 | -0.117 | -0.058 | 0.021 | -0.08 | -0.041 | 0.034 | 0.019 | -0.316 | -0.094
PARG (UniProt Q86W56) | 0.126 | -0.064 | -0.008 | 0.025 | 0.018 | 0.087 | -0.006 | -0.003 | 0.107 | 0.07
PRUNE1 (UniProt Q86TP1) | 0.056 | -0.014 | -0.005 | -0.028 | 0.161 | 0.129 | 0.036 | 0.022 | 0.056 | 0.105
POLR1A (UniProt O95602) | -0.082 | -0.019 | -0.198 | -0.185 | 0.489 (active) | 0.052 | 0.062 | 0.321 | 0.083 | 0.016
PPP2R5C isoform 5 (UniProt Q13362) | 0.001 | -0.045 | 0.012 | 0.052 | -0.171 | 0.066 | 0.038 | 0.032 | 0.059 | 0.018
PSMD5 (UniProt Q16401) | -0.009 | -0.001 | 0.023 | 0.027 | -0.01 | 0.015 | 0.047 | 0.003 | -0.007 | 0.027
PRKCQ (UniProt Q04759) | 0.013 | -0.043 | 0.073 | -0.004 | -0.055 | 0.015 | 0.065 | -0.065 | 0.052 | 0.03
PDE4DIP isoform 4 (UniProt Q5VU43) | -0.027 | -0.049 | -0.012 | -0.044 | 0.358 (active) | -0.034 | -0.01 | -0.023 | 0.021 | 0.083
PPP6R1 (UniProt Q9UPN7) | 0.014 | 0.023 | 0.022 | 0.036 | -0.1 | 0.08 | 0.018 | -0.001 | -0.018 | -0.025
PDCD2L (UniProt Q9BRP1) | -0.001 | -0.104 | 0.052 | 0.068 | 0 | -0.038 | 0.079 | 0.045 | -0.088 | 0.069
PCLAF (UniProt Q15004) | -0.119 | 0.031 | -0.014 | -0.009 | -0.002 | -0.097 | -0.083 | 0.115 | -0.061 | -0.007
PPOX (UniProt P50336) | 0.402 | -0.014 | 0.043 | 0.099 | -0.232 | 0.065 | 0.046 | 0.184 | -0.063 | 0
PCBP1 (UniProt Q15365) | 0.034 | -0.037 | 0.112 | 0.067 | -0.038 | 0.022 | 0.097 | -0.011 | 0.013 | 0.021
PSPC1 (UniProt Q8WXF1) | 0.022 | 0.011 | 0.01 | 0.007 | 0.053 | -0.003 | 0.135 | 0.167 | 0.036 | 0.01
PIGT (UniProt Q969N2) | -0.001 | -0.005 | 0.02 | -0.016 | 0.031 | -0.008 | 0.009 | 0.027 | -0.033 | 0.004
PRMT8 (UniProt Q9NR22) | 0.285 | -0.033 | 0.097 | 0.016 | -0.125 | 0.028 | 0.156 | -0.009 | -0.043 | 0.031
PRIM1 (UniProt P49642) | 0.02 | -0.083 | 0.061 | -0.004 | 0.162 | 0.042 | 0.1 | 0.074 | 0.031 | 0.056
PHAX (UniProt Q9H814) | -0.019 | 0.013 | 0.022 | -0.043 | 0.02 | 0.002 | -0.019 | -0.045 | -0.076 | -0.008
PJA2 (UniProt O43164) | -0.059 | 0.019 | -0.008 | -0.019 | 0.188 | -0.024 | -0.062 | -0.024 | 0.017 | -0.004
PSMB6 (UniProt P28072) | 0.002 | 0.306 | -0.036 | -0.001 | -0.019 | -0.038 | -0.062 | -0.024 | -0.025 | -0.04
PCYT1B (UniProt Q9Y5K3) | 0.007 | 0.022 | 0.011 | 0.034 | -0.06 | 0.022 | 0.049 | -0.031 | 0.038 | 0.048
PRPF31 (UniProt Q8WWY3) | 0.021 | -0.12 | 0 | 0.067 | -0.01 | -0.017 | 0.087 | 0.106 | 0.065 | 0.096
PRPF3 (UniProt O43395) | 0.05 | -0.025 | 0.038 | 0.117 | -0.087 | 0.1 | 0.081 | -0.005 | 0.086 | 0.028
PUM1 isoform 3 (UniProt Q14671) | -0.011 | 0.01 | 0.011 | 0.042 | 0.06 | 0.02 | 0.05 | 0.002 | -0.03 | 0.011
